PubChem BioAssay AID624330 (Southern Research Specialized Biocontainment Screening …, 2012)
In all, about 340,000 compounds went through this assay and about 2,100 (0.62%) were called active.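 The calls were made as follows: active = first-screen hits whose inhibition reached a set limit at any dose in the follow-up dose series; inconclusive = inhibition above the set first-screen limit but never retested; inactive = the rest.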 The list is a sample of the results. Entries with a potency or affinity are not part of this list.

Each molecule was assayed against Rac GTPase-activating protein 1 (Homo sapiens) (UniProt Q9H0H5) (assay: blockers of MgcRacGAP-driven Rac1 GTP hydrolysis – biochemical, ADP Hunter fluorescence, primary and confirmatory, confirmation (AID 624330;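 also: fluorescence reports GDP produced by GAP-driven GTP hydrolysis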)). Details: MgcRacGAP-stimulated Rac1 GTP hydrolysis, at 30 µM, stronger effect = higher value, GST-tagged Rac1 F28L mutant substrate.
Chain of Rac GTPase-activating protein 1 (Homo sapiens) (Q9H0H5 whole entry, looked up): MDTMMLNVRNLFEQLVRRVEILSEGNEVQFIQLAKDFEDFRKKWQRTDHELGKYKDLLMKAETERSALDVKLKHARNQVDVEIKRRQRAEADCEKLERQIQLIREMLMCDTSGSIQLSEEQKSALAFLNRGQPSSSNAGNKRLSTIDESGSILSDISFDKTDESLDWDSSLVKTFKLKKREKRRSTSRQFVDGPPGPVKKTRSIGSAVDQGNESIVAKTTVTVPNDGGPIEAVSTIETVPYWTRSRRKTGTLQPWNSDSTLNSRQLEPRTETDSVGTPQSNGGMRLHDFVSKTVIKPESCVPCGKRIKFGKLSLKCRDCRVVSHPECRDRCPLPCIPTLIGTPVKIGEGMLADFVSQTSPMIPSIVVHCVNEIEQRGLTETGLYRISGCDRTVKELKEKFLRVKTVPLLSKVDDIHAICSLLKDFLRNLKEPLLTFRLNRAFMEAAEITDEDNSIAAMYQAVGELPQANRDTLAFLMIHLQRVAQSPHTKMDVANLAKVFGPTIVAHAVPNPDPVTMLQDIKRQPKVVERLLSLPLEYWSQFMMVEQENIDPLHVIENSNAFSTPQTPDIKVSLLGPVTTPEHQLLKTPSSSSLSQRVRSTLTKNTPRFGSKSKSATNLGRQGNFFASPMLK

inhibition, inactive:
COc1ccc(S(=O)(=O)N2CCN(c3ncccn3)CC2)cc1 -2.15%
COc1ccc(NC(=O)c2ccc(N3CCCC3=O)cc2)cc1Cl -8.17%
Cc1ccc(SCC(=O)Nc2ccc(N3CCOCC3)cc2)cc1 9.38%
Cc1ccc(Cn2ccc(NC(=O)c3noc4c3CCCC4)n2)cc1 -0.93%
Cc1cc(C(F)(F)F)nn1Cc1n[nH]c(=S)n1Cc1ccccc1 8.02%
CCC(O)CNC(=O)NC(=C(Cl)Cl)c1ccc(C)c(F)c1 (stereo unspecified) -0.09%
O=C(N/N=C\c1cccc(Cl)c1)c1n[nH]c2c1CCCC2 2.96%
CCOC(=O)CNC(=O)C(=O)c1c(O)[nH]c2ccccc12 15.3%
Cc1ccc2c(COC(=O)C34CC5CC(CC(C5)C3)C4)cc(=O)oc2c1 0.94%
Cc1ccc(NCC(=O)c2ccccc2)cc1Cl 3.37%
COc1cc(NC(=O)NS(=O)(=O)c2ccc(C)cc2)cc(OC)c1 4.34%
Cc1ccc(S(=O)(=O)NC(=O)Nc2ccc(F)c(F)c2)cc1 8.4%
COc1ccc(N2CCN(CC(=O)c3c[nH]c4ccccc34)CC2)cc1 -4.34%
CNC(=O)CSc1nc2sccc2c(=O)n1-c1ccccc1 4.24%
COc1ccc(NC(=O)CSc2nc(N)c(C(=O)Nc3ccc(N(C)C)cc3)s2)cc1 16.4%
Cc1nnc(SCC(=O)Nc2nccs2)s1 1.9%
CN(C)c1ccc(NC(=O)c2sc(SCC(=O)Nc3ccc(Br)cc3)nc2N)cc1 10.8%
CCN(CC)C(=O)CSc1nc(N)c(C(=O)Nc2ccc(OC)cc2)s1 14%
Cc1cc(C)cc(OCC(=O)OCC(=O)NC2CC2)c1 -3.46%
CC(C)C(O)(C#CCN1CCCCC1)c1ccccc1 (stereo unspecified) -1.57%
Cc1ccc(NC(=O)CSCC(=O)Nc2nnc(C3CC3)s2)cc1 7.27%
CCOC(=O)c1c(C)n(-c2ccc(C)cc2)c2ccc(OCC(O)CN3CCN(C)CC3)cc12 (stereo unspecified) 5.99%
CCOC(=O)c1c(C)n(-c2ccc(C)cc2)c2ccc(OCC(O)CNCCCO)cc12 (stereo unspecified) 14.9%
O=C(COC(=O)c1cc(=O)[nH]c(=O)[nH]1)NCc1ccccc1 3.71%
O=C(Nc1nnc(-c2ccncc2)s1)C1CCCO1 (stereo unspecified) 2.37%
CC(C)CN(C(=O)COC(=O)c1cc(=O)[nH]c2ccccc12)c1c(N)n(Cc2ccccc2)c(=O)[nH]c1=O 4.11%
